C diff growth: inhibitors of Clostridium difficile growth | AID 1259249 | Clostridium difficile clinical isolate growth, OD600, 24 h; active compounds read low | growth activity, negative = inhibition, % at 16 µg/mL (by protocol) | actives 0.25% (n = 86,000);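 active = mean growth activity at or below -80% and every replicate also at or below -80%; inconclusive = mean at or below -80% but some replicate above -80%; inactive = mean growth activity above -80%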;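 note: 0% = DMSO wells and -100% = levofloxacin 16 µg/mL wells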
T cruzi growth-1: blocks T. cruzi growth in NIH3T3 culture; T. cruzi beta-gal in NIH3T3, GalScreen luminescence, 90 h; inhibition, % at 8.34 µM; actives 5.9% (n = 77,000); AID 624255;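 active = mean inhibition above about 93%, with at least 55% of replicates each passing it, limit read from the data, passing the limit was not always enough; inconclusive = only one of those two conditions holds; inactive = neither condition holds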
Pf Dd2 inh: P. falciparum Dd2 growth inhibition; SYBR Green, 72 h; active compounds read low; activity change, % at 10 µM; actives 2.3% (n = 94,000); in the data active = activity change below about -80%; inconclusive = no clear call, values can overlap the other calls
T cruzi growth-2: Trypanosoma cruzi proliferation inhibition; actives 72% (n = 5,600); inhibition, % at 8.35 µM; T. cruzi beta-gal in NIH3T3, GalScreen luminescence, 90 h; shares compounds with T cruzi growth-1;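 active = mean replicate inhibition above about 95% and at least 55% of replicates individually reaching it, limit read from the data; inconclusive = only one of the two criteria is met; inactive = neither criterion is met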
T cruzi growth-3: inhibitors of T. cruzi proliferation; shares compounds with T cruzi growth-1; T. cruzi beta-gal in NIH3T3, GalScreen luminescence, 90 h; inhibition, % at 2.09 µM; actives 21% (n = 5,600); AID 651740;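 active = mean inhibition above about 95%, with at least 55% of replicates also reaching it, limit read from the data; inconclusive = meets just one of the two conditions; inactive = meets neither condition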;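 note: plate controls were neutral control median for no effect and positive control median for full effect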
3T3 cytotox: NIH/3T3 (mouse) viability loss | NIH/3T3 viability, CellTiter-Glo ATP luminescence, 90 h | AID 651742 | shares compounds with T cruzi growth-1 | actives 14% (n = 5,600) | cytotoxicity (signal decrease), % at 8.35 µM;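 active = mean signal decrease across replicates above about 35% based on untreated-well scatter, with enough replicates individually passing, limit read from the data; inconclusive = no rule stated though some were filed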;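 note: 0% = median of neutral control wells and 100% = median of positive control wells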
NIH3T3 tox 2: NIH/3T3 (mouse) viability loss; shares compounds with T cruzi growth-1; actives 56% (n = 5,600); NIH/3T3 viability, CellTiter-Glo ATP luminescence, 90 h; inhibition, % at 24.9 µM;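 active = mean loss of cell viability signal at or above a set limit, and enough replicates individually reaching it; inconclusive = meets only the mean limit or only the replicate share; inactive = meets neither condition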;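 note: 0% = median of neutral control wells and 100% = median of positive control wells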
An asterisk follows results filed as active. Sampled rows, rich in hits. Any-hit rate of the full collection: about 6.7%.

Screening O=C(c1cnccn1)N1CC(=O)N2[C@H](CO)[C@@H](c3ccc(C#CCc4ccccc4)cc3)[C@@H]2C1 returned C diff growth -12.7 and Pf Dd2 inh -72.2.
Screening CC(C)NC(=O)N(C)C[C@@H]1Oc2ccc(NC(=O)Nc3ccc(F)cc3)cc2C(=O)N([C@H](C)CO)C[C@H]1C returned C diff growth 0.7 and Pf Dd2 inh -10.8.
For C[C@@H]1CN([C@H](C)CO)S(=O)(=O)c2ccc(C#CCN(C)C)cc2O[C@@H]1CN(C)Cc1ccccn1 the results were C diff growth -5.1, T cruzi growth-1 75.4 and Pf Dd2 inh -18.2.
CO[C@H](CN(C)Cc1ccc(-c2ccccn2)cc1)[C@@H](C)CN(C(=O)Nc1ccc(F)cc1)[C@@H](C)CO was read as T cruzi growth-1 100.5*, Pf Dd2 inh -14.0, T cruzi growth-2 102.3*, T cruzi growth-3 34.1, 3T3 cytotox 16.9 and NIH3T3 tox 2 11.8.
`C[C@H]1CN([C@@H](C)CO)C(=O)c2cc(C#CC3(O)CCCC3)cnc2O[C@H]1CN(C)Cc1ccccn1` gave C diff growth -2.5, T cruzi growth-1 -15.0 and Pf Dd2 inh 32.3.
Screening O=C(c1ccc2c(c1)OCO2)N1CCCCN2[C@@H](CO)[C@H](c3ccc(-c4ccccc4)cc3)[C@@H]2C1 returned C diff growth 5.4, T cruzi growth-1 54.3 and Pf Dd2 inh 5.4.
CO[C@@H]1CN(C)C(=O)c2ccc(NC(=O)Nc3cc(F)ccc3F)cc2OC[C@H](C)N(C)C[C@@H]1C was read as T cruzi growth-1 11.5 and Pf Dd2 inh -8.4.
COc1ccc(S(=O)(=O)N(C)C[C@H]2Oc3ccc(NC(=O)Cn4cnnn4)cc3C(=O)N([C@@H](C)CO)C[C@H]2C)cc1 was read as C diff growth -5.5, T cruzi growth-1 99.9*, Pf Dd2 inh -15.9, T cruzi growth-2 37.0, T cruzi growth-3 -33.0, 3T3 cytotox 10.0 and NIH3T3 tox 2 5.7.
`CO[C@H]1CN(C)C(=O)c2cc(NC(C)=O)ccc2OC[C@H](C)N(Cc2ccc(F)cc2)C[C@H]1C` gave T cruzi growth-1 -33.1 and Pf Dd2 inh 3.6.
For OC[C@H]1[C@@H](c2ccc(C#CC3(O)CCCC3)cc2)[C@@H]2CN(Cc3cccnc3)CCCCN12 the results were C diff growth -4.9, T cruzi growth-1 114.4*, Pf Dd2 inh -20.8, T cruzi growth-2 73.2, T cruzi growth-3 3.3, 3T3 cytotox 4.1 and NIH3T3 tox 2 inconclusive.
`O=C(C[C@@H]1CC[C@H](NC(=O)Nc2ccccc2)[C@@H](CO)O1)NCc1cccc(F)c1` gave C diff growth 0.8 and Pf Dd2 inh 10.6.
`O=C(C[C@H]1CC[C@H](NC(=O)NC2CCCC2)[C@H](CO)O1)NCc1ccc(F)cc1` gave T cruzi growth-1 -10.8 and Pf Dd2 inh 21.3.
Screening COc1ccc(S(=O)(=O)N(C)C[C@@H]2Oc3cc(C#CC4CCCC4)ccc3S(=O)(=O)N([C@H](C)CO)C[C@@H]2C)cc1 returned C diff growth 11.7, T cruzi growth-1 73.5 and Pf Dd2 inh -47.2.
For CC(C)NC(=O)N(C)C[C@@H]1OCCCC[C@H](C)Oc2ccc(NS(=O)(=O)c3cn(C)cn3)cc2C(=O)N([C@@H](C)CO)C[C@@H]1C the results were C diff growth 3.2, T cruzi growth-1 30.9 and Pf Dd2 inh 32.7.
Screening Cc1ccc(S(=O)(=O)N(C)C[C@@H]2Oc3ccc(NS(=O)(=O)c4ccccc4)cc3C(=O)N([C@H](C)CO)C[C@@H]2C)cc1 returned C diff growth 8.6, T cruzi growth-1 87.2 and Pf Dd2 inh -22.7.
`C[C@H]1CCCCO[C@H](CN(C)C(=O)Cc2ccccc2)[C@@H](C)CN([C@@H](C)CO)C(=O)c2cc(NC(=O)Nc3ccc(F)cc3)ccc2O1` gave C diff growth -3.5, T cruzi growth-1 101.0*, Pf Dd2 inh -50.7, T cruzi growth-2 106.0*, T cruzi growth-3 -41.7, 3T3 cytotox -16.5 and NIH3T3 tox 2 19.8.
For COc1ccc(C(=O)Nc2ccc3c(c2)OC[C@@H](C)N(C(C)=O)C[C@@H](C)[C@@H](OC)CN(C)C3=O)cc1 the results were C diff growth -2.0, T cruzi growth-1 26.9 and Pf Dd2 inh -7.2.
For C[C@H](CO)N1C[C@H](C)[C@H](CN(C)Cc2ccc3c(c2)OCO3)OCCCC[C@H](C)Oc2ccc(NC(=O)Nc3ccc4c(c3)OCO4)cc2C1=O the results were Pf Dd2 inh -3.1.
`C[C@@H]1CCCCO[C@@H](CN(C)CC2CC2)[C@@H](C)CN([C@H](C)CO)C(=O)c2cc(NC(=O)Nc3ccc(C(F)(F)F)cc3)ccc2O1` gave C diff growth 0.0, T cruzi growth-1 98.0*, Pf Dd2 inh -53.6, T cruzi growth-2 98.6*, T cruzi growth-3 107.3*, 3T3 cytotox 32.0 and NIH3T3 tox 2 100.6*.
`Cc1ccccc1-c1ccc([C@H]2[C@@H](CO)N3CCCCN(S(C)(=O)=O)C[C@H]23)cc1` gave C diff growth -13.4, T cruzi growth-1 81.0 and Pf Dd2 inh 1.3.
For C[C@H]1CN([C@@H](C)CO)C(=O)c2cc(NC(=O)C3CCCCC3)ccc2O[C@@H]1CN(C)Cc1ccc(C(F)(F)F)cc1 the results were C diff growth -3.7, T cruzi growth-1 91.6*, Pf Dd2 inh 14.7, T cruzi growth-2 92.0, T cruzi growth-3 38.4, 3T3 cytotox -3.0 and NIH3T3 tox 2 22.3.
`COc1cccc(NC(=O)N(C)C[C@@H]2Oc3cc(-c4ccccc4F)ccc3S(=O)(=O)N([C@H](C)CO)C[C@@H]2C)c1` gave C diff growth -0.1, T cruzi growth-1 97.8*, Pf Dd2 inh -75.9, T cruzi growth-2 111.1*, T cruzi growth-3 55.2, 3T3 cytotox 22.1 and NIH3T3 tox 2 49.9*.
For OC[C@H]1[C@H](c2ccc(-c3cccc(F)c3)cc2)[C@H]2CN(CCC(F)(F)F)CCCCN21 the results were C diff growth 28.5, T cruzi growth-1 87.9 and Pf Dd2 inh 18.1.
Cc1ccc(S(=O)(=O)N(C)C[C@@H]2Oc3ccc(NC(=O)Cn4cnnn4)cc3CC(=O)N([C@@H](C)CO)C[C@H]2C)cc1 was read as C diff growth -5.5, T cruzi growth-1 18.5 and Pf Dd2 inh -35.0.
`O=C(Nc1ccc2c(c1)[C@H]1C[C@H](CC(=O)N3CCc4ccccc4C3)O[C@H](CO)[C@H]1O2)C1CCC1` gave C diff growth -1.6, T cruzi growth-1 53.9 and Pf Dd2 inh -23.6.

Screens (PubChem)
